The text below walks through data of PubChem BioAssay (NCI).

SMILES strings stand for the structures. Compounds without any hit were thinned out: in the full panel of roughly 83,000, 20% have a hit.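 Note: values are percent growth. 100 is the growth of untreated cells, values between 100 and 0 indicate rising inhibition; between -100 and 0 indicates cell death.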 A number with no mark means an inactive call. Calls of active or inactive are those of the source. Rule for the calls: active = growth percent below 10; inactive = the rest.

The test system of the test is MDA-MB-468 breast. Kind of test: NCI-60 one-dose screen, 48 h (100 = growth as untreated, 0 = no growth, -100 = all killed). Particulars: 10 µM unless noted.
In the case of `COc1cc(O)c2c(c1)[C@H]1O[C@@H]1C[C@H](O)[C@H](O)C(=O)/C=C\C[C@H](C)OC2=O`, the growth is -1.54% (active).

As to `Cc1cccc([N+](=O)[O-])c1Cl`, the growth was 92.4%.

Consider `C[C@@H](Oc1cc(-c2cnn(C3CC4(CCCNC4)C3)c2)cnc1N)c1c(Cl)ccc(F)c1Cl` (stereo not given in full), for which the growth is -39.3% (active).

In the case of `COc1cc(OC)cc(C(=O)Nc2cnc(Nc3ccc(N4CCOCC4)nc3)nc2Oc2ccc(C(F)(F)F)cc2)c1`, the growth is 81.1%.

As to `COC(=O)[C@]12CC[C@@H](C)[C@H](C)[C@@H]1C1=CC(=O)[C@@H]3[C@@]4(C)C[C@@H](OC(C)=O)[C@H](OC(C)=O)[C@@](C)(COC(C)=O)[C@@H]4C(=O)C[C@@]3(C)[C@]1(C)CC2`, the growth was 35.3%. In the case of `O=C(CSc1nnc(Cc2ccccc2Nc2c(Cl)cccc2Cl)n1-c1ccccc1)N1N=C(c2ccc3ccccc3c2)CC1c1ccc(Cl)cc1` (stereo not given), the growth is 114%. Consider `COc1cccc(/C=C2\Oc3cc(OCCCN4CCCC4)ccc3C2=O)c1OC`, for which the growth was 93.2%. The value for `C(=C1c2ccccc2-c2ccccc21)c1ccccn1` was 22.4%; that for `COc1cc2cc(OC(C)=O)c3cc4c(cc3c2c(OC)c1OC)OCO4` was 96.4%. On to `Nc1c(C(=O)Nc2ccccn2)sc2nc3c(cc12)CCCC3`, for which the growth is 43.8%. For `CCOC(=O)/C(F)=C/C1CC1CCc1cccc(C(F)(F)F)c1` (stereo not given), the growth was 109%.

For `CCCCOC(=O)c1ccc(NC(=O)C(C)N2CCOCC2)cc1` (stereo not given), the growth was 97%. In the case of `NC(=S)N/N=C(/c1cccs1)C1CC1`, the growth is 37.4%. Consider `CCOC(=O)CC(C)=N`, for which the growth was 92.8%. As to `Clc1ccc(/C=N\N=C\c2ccc(Cl)c(Cl)c2)cc1Cl`, the growth was 78.5%. The same measure for `Clc1ccc(-c2cc(-c3ccccc3)nc(NCCNc3ccnc4cc(Cl)ccc34)n2)cc1`: -79.6% (active). Consider `Cc1ccc2c(c1)CC(O)CC1C(=O)N(CCO)CC(=O)N21` (stereo not given), for which the growth is 96%. The same measure for `c1coc2occoc=2o1`: 98.6%. Consider `Cc1ccc(NC2=CC(=O)C(=O)c3ccccc32)cc1`, for which the growth is -12.4% (active). Regarding `N#Cc1c(-c2ccc(F)cc2)nc(N/N=C/c2c[nH]c3ccccc23)nc1N1CCOCC1`, the growth is 25.2%.

Take `O=C(Nc1ncc(Cc2cccc(C(F)(F)F)c2)s1)C1COc2ccccc2O1` (stereo not given): the growth was 77.4%. With `COc1ccc2nc3ccccc3c(NCc3ccc(F)cc3)c2c1`, the growth was -23.9% (active).

Regarding `Cn1c(C(N)=O)cc2c1-c1nc(NC3CCCCC3)ncc1CCC2`, the growth is 93.7%.

As to `O=C(Nc1nc2ccc(O)cc2s1)c1cccc(C(F)(F)F)c1`, the growth was 84.6%.

For the compound `O=C(O)Cc1ccc2c(c1)Cc1cccnc1O2`, the growth was 97.1%. Turning to `Cc1cc(NC(=O)c2cccc(C(F)(F)F)c2)ccc1-n1ccc2c(NC(=O)c3ccccc3)nccc21`, the growth was 111%. For `CCCCCCc1cc2cc(-c3csc(/C=C/c4ccccc4)n3)c(=O)oc2cc1O`, the growth is -21.1% (active).

Turning to `Cc1ccc(NC(=O)c2cc3ccccc3cc2O)c(C)c1`, the growth was 87.6%. For the compound `CC(=O)Nc1ccc2nc3ccc(NC(C)=O)cc3[n+](-c3ccccc3)c2c1`, the growth was 104%. In the case of `Cc1cc(C)c(CC(=O)O)c(C)c1`, the growth is 111%. `CCNC(=NCCCN(C)C)N/C(N)=N/c1nc2ccccc2s1`: the growth was 94.3%. The same measure for `COc1cc(C2=Nc3c(N)nc(N)nc3NC(c3cccc(Nc4ccnc5cc(C(F)(F)F)ccc45)c3)C2)cc(OC)c1OC` (stereo not given): 68.1%.

As to `CCN(CC)c1ccc(/C=C2\SC(=O)C(Nc3nnc(-c4cccnc4SCc4ccccc4)o3)C2=O)cc1` (stereo not given), the growth is 2.42% (active). In the case of `Cn1cc(-c2nnc(N)nc2-c2c[nH]c3ccc(Br)cc23)c2cc(Br)ccc21`, the growth was 105%. For `O=C(Nc1ncc(Cc2ccccc2)s1)c1ccc2c(c1)OCCCO2`, the growth is 7.91% (active). The value for `Cc1nccc2c3ccc(OCc4cn(-c5ccc(Cl)cc5)nn4)cc3n(CCCc3ccccc3)c12` was 10.6%; that for `ClC1C2CC(c3ccccc32)C1Cl` (stereo not given) was 104%; that for `O=C(O)[C@@H]1[C@H]2C[C@H]3c4[nH]c5ccccc5c4CCN3C[C@@H]2CC[C@@H]1O` was 104%.

As for `Cc1nn(-c2ccccc2)c(N2CCOCC2)c1/C=N/N=c1\sc2ccccc2n1C`, the growth is 71.6%. Take `CCNc1nc(S(=O)(=O)CC)nc2ccccc12`: the growth was 76.4%.
